According to PubChem BioAssay AID1159580 (chemical genetic matrix, 2015):
Hit rate of the full screen: of about 5,500 compounds, about 2,000 (36%) were called active. Not shown: some 18% with an inconclusive outcome. Cut-off read from the data, not from the text of the source: active = normalized growth mostly below about 0.91 (no sharp cut-off); inconclusive = no clear call, values can overlap the other calls; inactive = mostly above about 0.92. The list shows a part of the results.

Experiment: chemical genetic growth profiling, strain panel (AID 1159580);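 note: tested at 20 µM; growth read once vehicle control cultures reached saturation at 30 °C; 1 = growth at the plate median or of vehicle wells; lower values mean less growth of the strain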
Details: growth OD

Measured: normalized growth

CC[C@@H]1[C@@H](O)N2C3C[C@H]1C1C(O)[C@]4(C[C@@H]12)c1ccccc1N(C)[C@@H]34 (some centres not stated)
inactive: S. cerevisiae deletion strains, locus YJR075W, strain HOC1, hits give low values 0.986 | S. cerevisiae deletion strains, locus YKL009W, strain mrt4, hits give low values 1.02 | S. cerevisiae deletion strains, locus YKL068W, hits give low values 0.987 | S. cerevisiae deletion strains, locus YKL085W, strain MDH1 (second series), hits give low values 0.997 | S. cerevisiae deletion strains, locus YKL085W, strain MDH1, hits give low values 0.997 | S. cerevisiae deletion strains, locus YKL160W, strain elf1, hits give low values 1 | S. cerevisiae deletion strains, locus YKL190W, strain CNB1, hits give low values 0.989 | S. cerevisiae deletion strains, locus YKR001C, strain vps1, hits give low values 0.965 | S. cerevisiae deletion strains, locus YKR026C, strain gcn3, hits give low values 1.02 | S. cerevisiae deletion strains, locus YKR091W, strain srl3, hits give low values 1.03 | S. cerevisiae deletion strains, locus YLL001W, strain dnm1, hits give low values 1.02 | S. cerevisiae deletion strains, locus YLL026W, hits give low values 1 | S. cerevisiae deletion strains, locus YLL041C, strain sdh2, hits give low values 1.05 | S. cerevisiae deletion strains, locus YLR027C, strain aat2, hits give low values 1.02 | S. cerevisiae deletion strains, locus YLR039C, strain RIC1, hits give low values 0.985 | S. cerevisiae deletion strains, locus YLR058C, strain SHM2, hits give low values 0.992 | S. cerevisiae deletion strains, locus YLR102C, strain apc9, hits give low values 0.973 | S. cerevisiae deletion strains, locus YLR113W, strain HOG1, hits give low values 0.996 | S. cerevisiae deletion strains, locus YLR221C, strain rsa3, hits give low values 1.01 | S. cerevisiae deletion strains, locus YLR258W, strain gsy2, hits give low values 1.03 | S. cerevisiae deletion strains, locus YLR262C, strain YPT6 (second series), hits give low values 1.01 | S. cerevisiae deletion strains, locus YLR262C, strain YPT6, hits give low values 0.984 | S. cerevisiae deletion strains, locus YLR268W, strain sec22, hits give low values 0.935 | S. cerevisiae deletion strains, locus YLR320W, strain mms22, hits give low values 1.01 | S. cerevisiae deletion strains, locus YLR330W, strain CHS5, hits give low values 0.994 | S. cerevisiae deletion strains, locus YLR342W, strain FKS1 (second series), hits give low values 1.01 | S. cerevisiae deletion strains, locus YLR342W, strain FKS1, hits give low values 1.01 | S. cerevisiae deletion strains, locus YLR357W, strain rsc2, hits give low values 1.09 | S. cerevisiae deletion strains, locus YLR370C, strain arc18, hits give low values 1.03 | S. cerevisiae deletion strains, locus YLR371W, strain rom2, hits give low values 0.975 | S. cerevisiae deletion strains, locus YLR384C, strain iki3, hits give low values 1.03 | S. cerevisiae deletion strains, locus YLR418C, strain cdc73, hits give low values 0.961 | S. cerevisiae deletion strains, locus YML016C, strain PPZ1, hits give low values 0.992 | S. cerevisiae deletion strains, locus YML032C, strain rad52, hits give low values 0.954 | S. cerevisiae deletion strains, locus YML120C, strain ndi1, hits give low values 1.02 | S. cerevisiae deletion strains, locus YML124C, strain tub3, hits give low values 0.982 | S. cerevisiae deletion strains, locus YMR058W, strain fet3, hits give low values 1.01 | S. cerevisiae deletion strains, locus YMR078C, strain ctf18, hits give low values 0.958 | S. cerevisiae deletion strains, locus YMR125W, strain sto1, hits give low values 1.06 | S. cerevisiae deletion strains, locus YMR129W, hits give low values 1.01 | S. cerevisiae deletion strains, locus YMR205C, strain PFK2, hits give low values 1.03 | S. cerevisiae deletion strains, locus YMR223W, strain ubp8, hits give low values 0.996 | S. cerevisiae deletion strains, locus YMR231W, strain pep5, hits give low values 1.03 | S. cerevisiae deletion strains, locus YMR263W, strain SAP30, hits give low values 1 | S. cerevisiae deletion strains, locus YMR307W, strain GAS1, hits give low values 0.974 | S. cerevisiae deletion strains, locus YNL067W, strain RPL9B, hits give low values 0.981 | S. cerevisiae deletion strains, locus YNL071W, strain lat1, hits give low values 1.03 | S. cerevisiae deletion strains, locus YNL128W, strain TEP1, hits give low values 0.991 | S. cerevisiae deletion strains, locus YNL153C, strain GIM3, hits give low values 0.992 | S. cerevisiae deletion strains, locus YNL183C, strain NPR1, hits give low values 0.917 | S. cerevisiae deletion strains, locus YNL209W, strain ssb2, hits give low values 1.04 | S. cerevisiae deletion strains, locus YNL233W, strain BNI4, hits give low values 0.977 | S. cerevisiae deletion strains, locus YNL248C, strain rpa49, hits give low values 1.01 | S. cerevisiae deletion strains, locus YNL250W, strain rad50, hits give low values 0.981 | S. cerevisiae deletion strains, locus YNL271C, strain bni1, hits give low values 0.973 | S. cerevisiae deletion strains, locus YNL298W, strain CLA4, hits give low values 0.968 | S. cerevisiae deletion strains, locus YNL307C, strain MCK1, hits give low values 0.99 | S. cerevisiae deletion strains, locus YNL322C, strain KRE1 (second series), hits give low values 1.05 | S. cerevisiae deletion strains, locus YNL322C, strain KRE1, hits give low values 0.998 | S. cerevisiae deletion strains, locus YNR049C, strain mso1, hits give low values 1.03 | S. cerevisiae deletion strains, locus YNR052C, strain pop2, hits give low values 0.982 | S. cerevisiae deletion strains, locus YOL006C, strain TOP1, hits give low values 0.921 | S. cerevisiae deletion strains, locus YOL012C, strain htz1 0.945 | S. cerevisiae deletion strains, locus YOL147C, strain pex11, hits give low values 0.974 | S. cerevisiae deletion strains, locus YOR001W, strain rrp6, hits give low values 1.02 | S. cerevisiae deletion strains, locus YOR061W, strain CKA2, hits give low values 0.97 | S. cerevisiae deletion strains, locus YOR069W, strain VPS5, hits give low values 0.995 | S. cerevisiae deletion strains, locus YOR070C, strain gyp1, hits give low values 1.03 | S. cerevisiae deletion strains, locus YOR080W, strain dia2, hits give low values 1.04 | S. cerevisiae deletion strains, locus YOR083W, strain WHI5, hits give low values 0.979 | S. cerevisiae deletion strains, locus YOR106W, strain vam3, hits give low values 1.04 | S. cerevisiae deletion strains, locus YOR136W, strain idh2, hits give low values 0.98 | S. cerevisiae deletion strains, locus YOR144C, strain elg1, hits give low values 0.962 | S. cerevisiae deletion strains, locus YOR184W, strain ser1, hits give low values 0.97 | S. cerevisiae deletion strains, locus YOR231W, strain MKK1, hits give low values 1.01 | S. cerevisiae deletion strains, locus YOR265W, strain rbl2, hits give low values 1.03 | S. cerevisiae deletion strains, locus YOR270C, strain vph1, hits give low values 1.14 | S. cerevisiae deletion strains, locus YOR290C, strain snf2, hits give low values 1.02 | S. cerevisiae deletion strains, locus YOR316C, strain cot1, hits give low values 0.975 | S. cerevisiae deletion strains, locus YPL051W, strain arl3, hits give low values 1.02 | S. cerevisiae deletion strains, locus YPL055C, strain LGE1, hits give low values 1 | S. cerevisiae deletion strains, locus YPL078C, strain atp4, hits give low values 1.03 | S. cerevisiae deletion strains, locus YPL106C, strain sse1, hits give low values 1.06 | S. cerevisiae deletion strains, locus YPL240C, strain hsp82, hits give low values 1.02 | S. cerevisiae deletion strains, locus YPL241C, strain CIN2, hits give low values 0.994 | S. cerevisiae deletion strains, locus YPL256C, strain CLN2, hits give low values 0.982 | S. cerevisiae deletion strains, locus YPR119W, strain clb2, hits give low values 0.972 | S. cerevisiae deletion strains, locus YPR141C, strain kar3, hits give low values 0.979 | S. cerevisiae deletion strains, locus YPR163C, strain tif3, hits give low values 0.966 | S. cerevisiae deletion strains, locus YPR167C, strain met16, hits give low values 0.976 | S. cerevisiae deletion strains, strain wtn01, hits give low values 0.963 | S. cerevisiae strains, strain wild type, hits give low values 0.994
